# Test results from PubChem BioAssay (Tox21).
# Inconclusive results are not listed. Entries that show only a call come without a potency. Unmarked numbers belong to inactive results. Active and inactive are the calls of the source. Calls come from the whole dose curve; as a rule, active = well fitted activation curve with a large enough effect in the signal ratio in the repeat runs (not every such curve was filed as active); inconclusive = weak or mixed curves, or effect the other way; inactive = flat fitted curve, though single readings scatter; the % refers to the signal ratio.
# Target: Estrogen receptor beta (Homo sapiens) (UniProt Q92731)
# Sequence (Q92731 whole entry, looked up): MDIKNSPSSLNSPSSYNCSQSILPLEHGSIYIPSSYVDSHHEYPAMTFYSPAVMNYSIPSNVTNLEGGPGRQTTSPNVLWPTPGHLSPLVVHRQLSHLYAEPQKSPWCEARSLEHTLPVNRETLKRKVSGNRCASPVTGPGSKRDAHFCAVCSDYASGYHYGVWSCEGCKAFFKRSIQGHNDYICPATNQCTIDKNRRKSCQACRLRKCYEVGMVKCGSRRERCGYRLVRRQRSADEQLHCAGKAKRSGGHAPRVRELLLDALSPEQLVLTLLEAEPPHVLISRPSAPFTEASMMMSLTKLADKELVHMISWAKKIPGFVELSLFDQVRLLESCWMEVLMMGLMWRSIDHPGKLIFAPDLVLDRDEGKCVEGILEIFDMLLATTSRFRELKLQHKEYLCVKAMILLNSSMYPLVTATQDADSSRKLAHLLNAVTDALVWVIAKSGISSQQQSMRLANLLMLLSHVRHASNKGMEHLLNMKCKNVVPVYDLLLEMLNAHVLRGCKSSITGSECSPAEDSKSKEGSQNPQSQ
# Test: qHTS assay to identify small molecule agonists of the estrogen receptor beta (ER-beta) signaling pathway (AID 1259377)
# Conditions: ER-beta-UAS-bla HEK293T, beta-lactamase FRET ratio, 16 h; series mostly up to 92.4 µM
# Description: U.S. Tox21 Program National Center for Advancing Translational Sciences [NCATS] NIH Chemical Genomics Center [NCGC] U.S. Environmental Protection Agency [EPA] National Institutes of Environmental Health Sciences [NIEHS] National Toxicology Program [NTP] U.S. Food and Drug Administration [FDA] Tox21 Assay Overview: Estrogen receptor (ER), a nuclear hormone receptor, plays an important role in development, metabolic homeostasis and reproduction. Two subtypes of ER, ER-alpha and ER-beta, have similar expression patterns with some uniqueness in both types. Endocrine disrupting chemicals (EDCs) and their interactions with steroid hormone receptors like ER causes disruption of normal endocrine function. To identify the compounds that activate ER signaling, an ER beta-UAS-bla GripTite cell line (Life technologies, Madison, WI, USA) containing a beta-lactamase reporter gene under the control of an Upstream Activator Sequence (UAS) was used to screen Tox21 10K compound library.
# Tox21 Assay Protocol Summary: ER-beta-UAS-bla HEK293T cells were dispensed at 2,000 cells/5 uL of assay medium containing 2% charcoal stripped FBS per well into black wall/clear-bottom 1536-well plates using a Multidrop Combi (ThermoFisher Scientific, Waltham, MA) dispenser. After the assay plates were incubated at a 37C and 5% CO2 for 6 hr, 23 nL of compounds dissolved in DMSO, positive controls or DMSO only was transferred to the assay plate by a Pintool station (Kalypsys, San Diego, CA). The plates were incubated at 37C and 5% CO2 for 16 hr. Then 1 uL of LiveBLAzerTM B/G FRET substrate was added using a BioRAPTR FRD (Flying Reagent Dispenser, Aurora Discovery, San Diego, CA). After the plates were incubated at room temperature for 2 hours, fluorescence intensity was measured by an Envision plate reader (PerkinElmer, Shelton, CT).
SMILES,Potency,activation
CO[C@H]1O[C@H](CO)[C@@H](O)[C@H](O)[C@H]1O,inactive,–
CCCCCCCCCCCCCCC[C@H](O)[C@@H](N)CO,inactive,–
NC(=O)N(O)[C@@H]1C=C[C@H](Oc2cccc(Oc3ccc(F)cc3)c2)C1,inactive,–
C(=C\c1ccccc1)/CN1CCN(C(c2ccccc2)c2ccccc2)CC1,inactive,–
CCCCOC(=O)CCS,inactive,–
CCC(C)=O,inactive,–
O=C(CS)OCCOC(=O)CS,inactive,–
Cc1cc(O)c(C(C)C)cc1Cl,inactive,–
CC(=O)Nc1ccccc1C,inactive,–
CC(=N\O)/C(C)=N/O,inactive,–
C/C=C(\C)C(=O)OCCC(C)CCC=C(C)C (stereo not given),inactive,–
CC(=O)Oc1ccc(C(=C2CCCCC2)c2ccc(OC(C)=O)cc2)cc1,inactive,–
CCCCCCCCCCCCCCCCBr,–,0.819% [at 19 µM]
C[C@]12CCC(=O)C=C1C=C[C@@H]1[C@@H]2CC[C@@]2(C)[C@H]1CC[C@@]21CCC(=O)O1,inactive,–
CNCCCC1c2ccccc2C=Cc2ccccc21,inactive,–
CCc1c2c(nc3ccc(OC(=O)N4CCC(N5CCCCC5)CC4)cc13)-c1cc3c(c(=O)n1C2)COC(=O)[C@]3(O)CC,inactive,–
O=C(Nc1ccc([N+](=O)[O-])cc1)Nc1ccc([N+](=O)[O-])cc1,inactive,–
CCOC(=O)OCC,inactive,–
COC(OC)(C(=O)c1ccccc1)c1ccccc1,inactive,–
CCOC(=O)C(C)Oc1ccc(Oc2nc3ccc(Cl)cc3o2)cc1 (stereo not given),inactive,–

SMILES,Potency,activation
COc1ccc(CCC(=O)c2c(O)cc(O[C@@H]3O[C@H](CO)[C@@H](O)[C@H](O)[C@H]3O[C@@H]3O[C@@H](C)[C@H](O)[C@@H](O)[C@H]3O)cc2O)cc1O,inactive,–
O=c1[nH]c2ccc(S(=O)CCN3CCC(Cc4ccc(F)cc4)CC3)cc2o1 (stereo not given),inactive,–
CC(CCc1ccc2c(c1)OCO2)NN (stereo not given),inactive,–
OC/C(Br)=C(\Br)CO,inactive,–
N#C/C(=C1/SC[C@@H](c2ccc(Cl)cc2Cl)S1)n1ccnc1,inactive,–
Nc1nccs1,inactive,–
CCNC(=O)N1CCN(CCCC(c2ccc(F)cc2)c2ccc(F)cc2)CC1,inactive,–
CC(=O)Nc1ccc(N)cc1,inactive,–
CC(C)(O)c1ccccc1CC[C@@H](SCC1(CC(=O)O)CC1)c1cccc(/C=C/c2ccc3ccc(Cl)cc3n2)c1,inactive,–
CN1C(=O)CC(C)(c2ccccc2)C1=O (stereo not given),inactive,–
CO[Si](C)(OC)OC,inactive,–
C=CC(=C)CCCC(C)(C)OC(C)=O,inactive,–
CCOC(=O)/C=C/C(=O)O,inactive,–
Cc1cc(C(=C2C=CC(=Nc3ccc(S(=O)(=O)O)cc3S(=O)(=O)O)C=C2)c2ccc(Nc3ccc(S(=O)(=O)O)cc3)cc2)ccc1N,inactive,–
c1cc[c]([Bi]([c]2ccccc2)[c]2ccccc2)cc1,inactive,–
C=CC(C)=CCC=C(C)C,inactive,–
O=C(CCCN1CCC(O)(c2ccc(Br)cc2)CC1)c1ccc(F)cc1,inactive,–
CCC(=O)OC/C=C/c1ccccc1,inactive,–
CO/N=C1\CN(c2nc3c(cc2F)c(=O)c(C(=O)O)cn3C2CC2)CC1CN (stereo not given),inactive,–
O=C(CCC1CCN(Cc2ccccc2)CC1)c1ccc2c(c1)NCCCC2,inactive,–
